Cruzain inh noDet: qHTS Assay for Promiscuous and Specific Inhibitors of Cruzain (without detergent); Potency, µM, most hits filed as inhibitors; actives 2.3% (n = 200,000); Cruzipain (Trypanosoma cruzi), P25779; AID 1476, 2009; purified cruzain, Z-FR-AMC fluorescence, no detergent; note: nearly all actives have a fitted effect of over 40% in size
Target sequence (P25779 123-467 limits assumed): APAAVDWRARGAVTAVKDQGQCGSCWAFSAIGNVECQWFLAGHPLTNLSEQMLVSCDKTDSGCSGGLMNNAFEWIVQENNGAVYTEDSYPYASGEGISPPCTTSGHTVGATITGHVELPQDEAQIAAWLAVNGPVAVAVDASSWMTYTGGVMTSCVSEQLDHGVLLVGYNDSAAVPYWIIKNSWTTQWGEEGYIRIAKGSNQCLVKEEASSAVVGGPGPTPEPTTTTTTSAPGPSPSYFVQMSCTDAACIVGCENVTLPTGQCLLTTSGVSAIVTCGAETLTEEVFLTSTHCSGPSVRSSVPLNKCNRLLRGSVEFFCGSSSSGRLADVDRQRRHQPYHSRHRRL
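Detergent-free condition (0.00005% Triton X-100) in acetate buffer pH 5.5 with DTT. 1.5 nM enzyme and compound were pre-mixed 15 min, then 2 uM Z-FR-AMC substrate added; reaction progress from fluorescence change between first and third reads (60 s).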
Cruzain inh Det: qHTS Assay for Promiscuous and Specific Inhibitors of Cruzain (with detergent). Cruzipain (Trypanosoma cruzi), P25779. purified cruzain, Z-FR-AMC fluorescence, 0.01% Triton. Potency, µM, hits mostly inhibitors. actives 0.43% (n = 200,000). AID 1478, 2009; note: nearly all actives have a fitted effect of over 40% in size
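Compounds were screened in titration against cruzain (1.5 nM) with 0.01% Triton X-100 to counter colloidal aggregation. Activity was the AMC fluorescence increase over 60 s after adding 2 uM Z-FR-AMC at pH 5.5.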
Large screens that a line does not name were inactive. Sampled rows, rich in hits. Any-hit rate of the full collection: about 2.6%. Calls come from the whole dose curve; as a rule, active = well fitted curve in the direction sought with a large enough effect; inconclusive = small, poorly fitted or top-dose-only effect, or another doubt; inactive = no such curve, though single readings can be large; an effect the other way counts as inactive or inconclusive.

CCOc1ccc2noc3c2c1C(=O)c1ccccc1-3	none
CCOC(=O)c1c(NC(=O)CSc2c[nH]c3ccccc23)sc2c1CCCC2	Cruzain inh noDet 25µM
O=C(Nc1nc2ccc(S(=O)(=O)N3CCCC3)cc2s1)c1ccc(F)cc1	none
CCOc1ccc(/C=C2\SC(=S)N(Nc3ccccc3)C2=O)cc1OC	Cruzain inh noDet inconclusive, Cruzain inh Det 6.3µM
COc1ccc(S(=O)(=O)Nc2ccc3c(c2)sc(=O)n3C)cc1Cl	none
O=C(CSCc1ccc(F)cc1)N1CCc2c([nH]c3ccccc23)C1c1ccccc1 (stereo not given)	none
CC1(c2cc([N+](=O)[O-])cc([N+](=O)[O-])c2)CC(C)(C)N(C(=O)c2ccccc2)c2ccccc21 (stereo not given)	Cruzain inh noDet 10µM
CC(C)(C)C(=O)c1sc2nc(-c3cccs3)cc(C(F)(F)F)c2c1N	none
CCOC(=O)c1c(C)[nH]c(C(=O)CSc2ccccc2)c1C	Cruzain inh noDet inconclusive
Cc1[nH]nc(-c2ccc(OCc3cnn(-c4ccccc4)c3)c(C)c2O)c1Oc1ccccc1	Cruzain inh noDet 13µM
Cn1c(=O)oc2cc(S(=O)(=O)Nc3ccc4c(c3)OCO4)ccc21	Cruzain inh noDet 31.6µM
c1ccc2[nH]c(CSc3nc4ccccc4s3)nc2c1	Cruzain inh noDet 16µM, Cruzain inh Det inconclusive
Cc1ccn2cc(CCNS(=O)(=O)c3ccc4c(c3)OCCO4)nc2c1	none
O=C(CSc1nnc(-c2ccc(F)cc2)c2ccccc12)Nc1ccccc1Cl	Cruzain inh noDet 16µM
CCc1cccc(NC(=O)CCn2c(=O)c3cccn3c3cccnc32)c1	none
CCOC(=O)c1c(NC(=O)Cn2cnc3sc(C)c(-c4ccccc4)c3c2=O)sc(C)c1C	Cruzain inh noDet 13µM
CN(C)Cc1c(O)ccc2c3c(c(=O)oc12)CCCCC3	Cruzain inh noDet inconclusive, Cruzain inh Det 22.4µM
CCOC(=O)c1c(NC(=O)c2cc(C(C)C)on2)sc(C)c1C	none
CCCNC(=O)C(=O)NCC(c1ccc2c(c1)OCO2)N1CCOCC1 (stereo not given)	none
O=C(/C=C/c1ccccc1)Nn1c(-c2cccs2)nc2ccccc2c1=O	Cruzain inh noDet inconclusive
CSCC[C@H](NC(=O)C1CCN(S(=O)(=O)c2ccc(C)cc2)CC1)C(=O)NC1CCS(=O)(=O)C1 (stereo not given in full)	none
O=C(Cc1ccc(Cl)cc1)Nc1ccc2oc(-c3ccccc3F)nc2c1	Cruzain inh noDet 7.94µM
O=C(Cn1c(=O)n(Cc2ccco2)c(=O)c2sc3ccccc3c21)Nc1ccc(F)cc1F	none
COc1ccc(S(=O)(=O)Nc2ccc3c(c2)OCO3)cc1	none
CCOC(=O)c1c(C)[nH]c(C(=O)COC(=O)CCSc2ccccc2)c1C	Cruzain inh Det 25.1µM
Cc1ccc(S(=O)(=O)N(CC(=O)Nc2cccc([N+](=O)[O-])c2)C2CCCCC2)cc1	none
Cc1ccc(C(=O)N/C(=C/c2ccc(Cl)cc2)C(=O)Nc2cccc(C(=O)O)c2)cc1	Cruzain inh noDet inconclusive
O=c1cc(-c2cccs2)oc2ccc(Cl)cc12	none
CC(C)Oc1ccc(C(=O)Nc2ccc(N3CCCC3)cc2)cc1	Cruzain inh noDet 4µM
COC(=O)N1CCC2(CC1)CCN(c1ccncc1)CC2	none
O=C(NCc1nc2ncc(Br)cc2[nH]1)c1ccccc1	none
COCCCn1c(=N)c(C(=O)NCC2CCCO2)cc2c(=O)n3cccc(C)c3nc21 (stereo not given)	Cruzain inh noDet inconclusive, Cruzain inh Det 25µM
O=C(NCCCn1ccnc1)c1ccc(Br)o1	none
CC1=CN2C(=N)/C(=C/c3ccc(C)o3)C(=O)N=C2S1	none
N=C1C(c2nc(-c3ccc(F)cc3)cs2)=C(O)CN1CCCN1CCOCC1	none
COC(=O)[C@H](Cc1ccccc1)NC(=O)O[C@@H]1C(=O)c2cc(OC)ccc2O[C@H]1c1cccc(OC)c1	none
Cc1nn(-c2ccccc2)c(N2CCCC2)c1/C=N/NC(=O)c1cc(-c2cccs2)nc2ccccc12	Cruzain inh noDet 10µM
Cc1nc2nc(CNC(=O)c3cccc(F)c3)nn2c(C)c1CCC(=O)Nc1cccc(Cl)c1	Cruzain inh noDet inconclusive
O=C(COC(=O)c1cccc(S(=O)(=O)N2CCc3ccccc32)c1)Nc1ncc(Cl)cc1Cl	Cruzain inh noDet inconclusive
S=c1[nH]nc(-c2ccccn2)n1/N=C/c1ccc(Br)s1	none
CC(=O)Nc1ccc(NC(=O)c2cc(-c3ccc4c(c3)OCCO4)on2)cc1	none
Cc1ccc(-c2nc3sccn3c2Nc2ccccc2C)cc1	Cruzain inh noDet 25µM
COc1ccc(S(=O)(=O)Nc2ccc(-c3cn4c(C)csc4n3)cc2)cc1	Cruzain inh noDet 25.1µM
Cn1c(=O)c2cc(S(=O)(=O)Nc3ccc4c(c3)OCO4)ccc2n(C)c1=O	none
O=c1oc2ccc(Br)cc2cc1-c1csc(-c2ccc(Cl)cc2)n1	none
Cc1ccccc1NC(=O)c1cc(C(=O)c2cc(Cl)ccc2O)cn(-c2ccccc2C)c1=O	Cruzain inh noDet 7.94µM
O=C1C(Cl)=C(N2CCOCC2)C(=O)N1c1cccc(Cl)c1	Cruzain inh noDet 12.6µM, Cruzain inh Det 12.6µM

Screening data (PubChem BioAssay)
